# Experimental data as given in PubChem BioAssay (EPA / NIEHS).
# Inconclusive results are not listed. Active and inactive are the calls of the source. How the source made its calls, unless noted: active means hit-call score of the fitted dose curve at least 0.9, where 1 is the maximum; inconclusive means response in the unintended direction; inactive means score below 0.9.
# How the values were obtained:
# [1] = molecular target: Agonist Androgen Response Element (ARE), AR (gene 367) (UniProt P10275); assay: OT_AR_ARELUC_AG_1440: Odyssey Thera (OT) 24-hour CHO-K1 Luciferase Assay for Agonist Androgen Response Element (ARE) (AID 2283379)
# How it was run: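 Readout: luciferase bioluminescence from CHO-K1 ARE-luc cells, measured 24 h post-dosing; agonism = increased mean luminescence vs DMSO controls, fitted in positive direction.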
# [2] = molecular target: Estrogen receptor beta (Homo sapiens) (UniProt Q92731); assay: OT_ER_ERbERb_1440: Odyssey Thera (OT) 24-hour HEK293T Protein-Complementation Assay for Estrogen Receptor-beta/-beta Homodimer (AID 2283380);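 further: fluorescence gain from ER beta LBD homodimer complementation read by laser scanning cytometry; scored as signal increase over DMSO baseline for both agonists and antagonists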
# How it was run: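 Fluorescence increase, nuclear for agonists or whole-cell for antagonists, relative to DMSO vehicle, quantified by laser scanning cytometer after fixation and Draq5 staining. Readout from 24 h treatment of HEK293T cells carrying complementation-paired ER beta LBD (aa 310-547).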
# [3] = molecular target: Retinoic acid receptor RXR-alpha (Homo sapiens) (UniProt P19793); assay: OT_NURR1_NURR1RXRa_0480: Odyssey Thera (OT) 8-hour HEK293T Protein Complementation Assay for Nurr1/retinoid X receptor (RXR) (AID 2283385)
# How it was run: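 Gain in fluorescent complementation signal over DMSO, measured 8 hours after chemical dosing of human kidney HEK293T cells, indicated enhanced Nurr1–RXRα association.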
# [4] = molecular target: Retinoic acid receptor RXR-alpha (Homo sapiens) (UniProt P19793); assay: OT_NURR1_NURR1RXRa_1440: Odyssey Thera (OT) 24-hour HEK293T Protein Complementation Assay for Nurr1/retinoid X receptor (RXR) (AID 2283386)
# How it was run: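 Cell-based binding reporter: HEK293T cells, 24 h exposure, fluorescence-detected fragment complementation, DMSO as baseline.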
# [5] = molecular target: Bile acid receptor (Homo sapiens) (UniProt Q96RI1); assay: OT_FXR_FXRSRC1_0480: Odyssey Thera (OT) 8-hour HEK293T Protein-Complementation Assay for Farnesoid X receptor/SRC-1 Co-activator (AID 2283383)
# How it was run: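 Readings were taken 8 h after dosing HEK293T cells in a split-reporter complementation format pairing FXR with SRC-1. Increased fluorescence relative to DMSO-treated wells defined activity.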
# [6] = molecular target: Bile acid receptor (Homo sapiens) (UniProt Q96RI1); assay: OT_FXR_FXRSRC1_1440: Odyssey Thera (OT) 24-hour HEK293T Protein-Complementation Assay for Farnesoid X receptor/SRC-1 Co-activator (AID 2283384)
# How it was run: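 Single endpoint, analysed for increased fluorescence against DMSO controls. HEK293T cells carrying FXR and SRC-1 linked to complementary reporter halves were exposed to chemicals for 24 h before reading.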
# [7] = molecular target: Peroxisome proliferator-activated receptor gamma (Homo sapiens) (UniProt P37231); assay: OT_PPARg_PPARgSRC1_0480: Odyssey Thera (OT) 8-hour Protein-Complementation Assay for Peroxisome Proliferator-activated Receptor Gamma / SRC-1 Co-activator (AID 2283387);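 further: nuclear to cytoplasmic split Venus YFP fluorescence ratio reporting PPARg SRC-1 interaction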
# How it was run: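 Split-YFP (IFP1/IFP2) PPARg/SRC-1 reporter, HEK293T, 37 °C, 5% CO2; 8 h compound; formaldehyde fix + Draq5; high-content imaging, N/C ratio, ≥350 cells/image, positive direction vs DMSO.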
# [8] = molecular target: human Norepinephrine Transporter (NET), SLC6A2 (gene 6530) (UniProt P23975); assay: NVS_TR_hNET: NovaScreen (NVS) Transporter Assay for human Norepinephrine Transporter (NET) (AID 2283377);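 further: cell-free membrane protein extracted from CHO cells expressing human NET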
# How it was run: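 Single-concentration duplicate screen at 25 uM, then concentration-response for actives; displacement of specific radioligand from human NET in CHO membrane extracts, filter-based scintillation detection at 1 h relative to DMSO.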
# [9] = molecular target: Estrogen receptor (Homo sapiens) (UniProt P03372); assay: OT_ERa_GFPERaERE_0480: Odyssey Thera (OT) 8-hour HeLa Transcription Induction Assay for Estrogen Receptor (AID 2283381; active means hit-call score of the fitted dose curve at least 0.9, where 1 is the maximum; inactive means score below 0.9)
# How it was run: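 An 8 h HeLa transcription-induction format with a GFP reporter under ERE control, read by fluorescence microscopy; single endpoint fitted positively with DMSO as baseline.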
# [10] = molecular target: Estrogen receptor (Homo sapiens) (UniProt P03372); assay: OT_ERa_GFPERaERE_0120: Odyssey Thera (OT) 2-hour HeLa Transcription Induction Assay for Estrogen Receptor (AID 2283382)
# How it was run: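 Two-hour compound treatment of HeLa cells preceded microscopy imaging of an inducible fluorescent reporter. Image-based quantification gave one endpoint, analysed for signal increase relative to DMSO controls.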
# Chain of Peroxisome proliferator-activated receptor gamma (Homo sapiens) (P37231 whole entry, looked up): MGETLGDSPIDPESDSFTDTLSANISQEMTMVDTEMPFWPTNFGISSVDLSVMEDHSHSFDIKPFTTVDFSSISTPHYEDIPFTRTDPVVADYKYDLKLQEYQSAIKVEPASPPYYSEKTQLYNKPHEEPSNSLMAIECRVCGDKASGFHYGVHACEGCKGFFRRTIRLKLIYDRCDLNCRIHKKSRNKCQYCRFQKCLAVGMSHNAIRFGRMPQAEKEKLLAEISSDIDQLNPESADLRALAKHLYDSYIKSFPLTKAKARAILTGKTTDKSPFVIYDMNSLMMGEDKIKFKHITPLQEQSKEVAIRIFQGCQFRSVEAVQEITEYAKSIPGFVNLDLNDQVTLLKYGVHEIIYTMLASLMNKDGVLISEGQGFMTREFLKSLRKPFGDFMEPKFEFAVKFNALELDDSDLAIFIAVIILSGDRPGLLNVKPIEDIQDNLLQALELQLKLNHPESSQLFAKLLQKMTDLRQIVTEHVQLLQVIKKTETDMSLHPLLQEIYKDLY
# Chain of Estrogen receptor beta (Homo sapiens) (Q92731 whole entry, looked up, the tested form may be a part): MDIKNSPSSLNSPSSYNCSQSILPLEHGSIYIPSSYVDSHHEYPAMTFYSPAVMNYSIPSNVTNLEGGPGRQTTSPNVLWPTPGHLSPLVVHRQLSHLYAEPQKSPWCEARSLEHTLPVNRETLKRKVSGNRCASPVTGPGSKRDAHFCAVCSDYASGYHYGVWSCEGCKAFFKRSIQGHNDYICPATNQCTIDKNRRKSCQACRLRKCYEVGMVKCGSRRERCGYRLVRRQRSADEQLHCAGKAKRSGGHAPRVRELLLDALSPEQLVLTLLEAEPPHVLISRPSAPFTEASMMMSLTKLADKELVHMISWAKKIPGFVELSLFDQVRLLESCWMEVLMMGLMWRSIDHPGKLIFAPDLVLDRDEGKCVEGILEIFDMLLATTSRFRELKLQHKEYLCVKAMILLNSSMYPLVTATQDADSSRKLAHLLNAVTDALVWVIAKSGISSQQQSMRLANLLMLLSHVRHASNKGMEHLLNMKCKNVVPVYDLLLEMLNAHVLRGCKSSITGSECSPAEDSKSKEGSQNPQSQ
# Chain of Retinoic acid receptor RXR-alpha (Homo sapiens) (P19793 whole entry, looked up, the tested form may be a part): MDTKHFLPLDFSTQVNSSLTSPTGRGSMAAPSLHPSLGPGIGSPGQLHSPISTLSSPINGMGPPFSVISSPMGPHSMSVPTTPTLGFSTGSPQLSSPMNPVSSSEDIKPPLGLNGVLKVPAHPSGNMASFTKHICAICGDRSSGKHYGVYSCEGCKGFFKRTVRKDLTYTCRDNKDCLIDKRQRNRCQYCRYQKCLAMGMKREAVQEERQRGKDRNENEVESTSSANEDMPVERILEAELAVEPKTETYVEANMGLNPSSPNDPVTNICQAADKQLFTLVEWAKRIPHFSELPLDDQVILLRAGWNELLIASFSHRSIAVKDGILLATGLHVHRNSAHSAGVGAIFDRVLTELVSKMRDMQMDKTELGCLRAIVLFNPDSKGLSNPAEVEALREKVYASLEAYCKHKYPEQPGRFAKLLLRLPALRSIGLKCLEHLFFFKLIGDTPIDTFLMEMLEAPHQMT
# Chain of Bile acid receptor (Homo sapiens) (Q96RI1 whole entry, looked up): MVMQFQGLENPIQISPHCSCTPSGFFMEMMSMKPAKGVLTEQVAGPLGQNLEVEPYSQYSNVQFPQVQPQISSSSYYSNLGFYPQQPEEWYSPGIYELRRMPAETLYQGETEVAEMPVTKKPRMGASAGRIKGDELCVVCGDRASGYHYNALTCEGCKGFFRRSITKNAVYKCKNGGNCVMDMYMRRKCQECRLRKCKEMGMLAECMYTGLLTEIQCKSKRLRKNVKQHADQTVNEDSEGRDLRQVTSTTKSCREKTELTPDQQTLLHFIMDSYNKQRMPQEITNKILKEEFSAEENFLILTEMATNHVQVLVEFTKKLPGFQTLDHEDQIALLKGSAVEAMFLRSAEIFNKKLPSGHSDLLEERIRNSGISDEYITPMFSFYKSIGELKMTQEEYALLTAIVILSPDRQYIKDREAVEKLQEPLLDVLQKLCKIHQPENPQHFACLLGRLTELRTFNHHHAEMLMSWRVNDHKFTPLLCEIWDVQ
# Chain of Estrogen receptor (Homo sapiens) (P03372 whole entry, looked up): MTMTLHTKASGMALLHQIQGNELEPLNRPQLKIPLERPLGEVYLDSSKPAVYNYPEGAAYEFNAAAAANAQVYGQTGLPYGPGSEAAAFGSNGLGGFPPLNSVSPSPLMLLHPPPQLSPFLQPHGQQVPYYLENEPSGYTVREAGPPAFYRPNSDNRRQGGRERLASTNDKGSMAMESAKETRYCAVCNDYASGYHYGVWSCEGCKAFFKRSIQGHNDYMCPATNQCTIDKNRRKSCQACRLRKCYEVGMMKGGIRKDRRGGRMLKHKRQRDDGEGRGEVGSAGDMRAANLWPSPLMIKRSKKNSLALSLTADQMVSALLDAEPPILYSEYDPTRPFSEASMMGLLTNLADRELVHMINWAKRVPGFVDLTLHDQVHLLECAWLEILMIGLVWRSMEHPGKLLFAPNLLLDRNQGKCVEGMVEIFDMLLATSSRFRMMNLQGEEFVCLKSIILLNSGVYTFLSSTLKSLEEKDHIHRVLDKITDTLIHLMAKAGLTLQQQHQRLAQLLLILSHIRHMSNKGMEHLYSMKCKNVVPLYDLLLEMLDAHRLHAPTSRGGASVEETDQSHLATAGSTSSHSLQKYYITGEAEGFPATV
# Chain of Agonist Androgen Response Element (ARE), AR (gene 367) (P10275 whole entry, looked up): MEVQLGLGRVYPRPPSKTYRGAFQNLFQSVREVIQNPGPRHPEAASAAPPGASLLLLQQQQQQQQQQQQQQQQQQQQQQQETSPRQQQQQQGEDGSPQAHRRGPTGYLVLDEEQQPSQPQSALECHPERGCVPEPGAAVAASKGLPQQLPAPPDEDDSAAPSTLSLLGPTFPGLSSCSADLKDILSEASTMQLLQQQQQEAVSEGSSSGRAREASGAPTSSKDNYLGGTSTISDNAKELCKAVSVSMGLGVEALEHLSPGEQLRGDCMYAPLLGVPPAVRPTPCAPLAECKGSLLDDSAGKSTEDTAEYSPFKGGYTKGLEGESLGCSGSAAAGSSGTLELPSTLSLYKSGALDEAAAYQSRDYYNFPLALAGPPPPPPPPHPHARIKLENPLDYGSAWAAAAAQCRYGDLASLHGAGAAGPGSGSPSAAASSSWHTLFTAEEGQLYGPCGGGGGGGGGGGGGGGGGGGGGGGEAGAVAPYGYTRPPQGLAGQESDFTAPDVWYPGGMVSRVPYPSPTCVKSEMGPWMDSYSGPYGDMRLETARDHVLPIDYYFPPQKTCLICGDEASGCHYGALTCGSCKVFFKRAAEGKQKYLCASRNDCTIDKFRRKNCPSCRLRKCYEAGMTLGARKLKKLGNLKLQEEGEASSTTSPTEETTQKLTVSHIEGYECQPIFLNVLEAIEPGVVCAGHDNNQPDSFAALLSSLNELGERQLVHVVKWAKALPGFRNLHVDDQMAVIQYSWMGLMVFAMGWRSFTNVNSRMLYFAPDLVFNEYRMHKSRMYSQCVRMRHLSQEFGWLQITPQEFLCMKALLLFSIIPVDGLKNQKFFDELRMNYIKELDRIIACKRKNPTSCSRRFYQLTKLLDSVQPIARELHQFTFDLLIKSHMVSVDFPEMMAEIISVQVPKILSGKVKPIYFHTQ
# Chain of human Norepinephrine Transporter (NET), SLC6A2 (gene 6530) (P23975 whole entry, looked up): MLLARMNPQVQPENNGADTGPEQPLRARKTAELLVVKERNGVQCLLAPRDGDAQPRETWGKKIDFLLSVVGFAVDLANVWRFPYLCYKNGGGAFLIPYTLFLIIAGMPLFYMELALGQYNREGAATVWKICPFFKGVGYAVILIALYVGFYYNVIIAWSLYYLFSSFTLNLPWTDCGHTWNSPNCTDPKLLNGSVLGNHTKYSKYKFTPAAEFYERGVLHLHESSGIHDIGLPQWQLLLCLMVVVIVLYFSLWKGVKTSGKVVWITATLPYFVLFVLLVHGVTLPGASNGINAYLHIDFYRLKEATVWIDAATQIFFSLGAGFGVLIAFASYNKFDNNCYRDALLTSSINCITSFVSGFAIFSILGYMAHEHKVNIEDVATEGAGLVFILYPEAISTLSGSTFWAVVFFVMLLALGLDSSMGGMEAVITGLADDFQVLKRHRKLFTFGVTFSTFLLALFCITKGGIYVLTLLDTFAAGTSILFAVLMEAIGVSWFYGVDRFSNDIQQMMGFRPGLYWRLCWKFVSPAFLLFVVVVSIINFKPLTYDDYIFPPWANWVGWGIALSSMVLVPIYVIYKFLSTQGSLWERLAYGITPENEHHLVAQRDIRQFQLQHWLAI
smiles,measurement,setting,value
BrCc1cccc(Oc2ccccc2)c1,outcome,[1],inactive
same,AC50,[2],56.3 µM (active)
same,outcome,[3],inactive
same,outcome,[4],inactive
O=[N+]([O-])c1ccc(O)cc1C(F)(F)F,AC50,[2],68.4 µM (active)
same,outcome,[5],inactive
same,AC50,[6],77.1 µM (active)
same,outcome,[7],inactive
C[C@@H]1CCN(C(=O)[C@H](CCCN=C(N)N)NS(=O)(=O)c2cccc3c2NC[C@H](C)C3)[C@@H](C(=O)O)C1,outcome,[8],inactive
COC(=O)c1ccc(C)cc1C1=NC(C)(C(C)C)C(=O)N1 (stereo not drawn) (tested in a mixture with another compound),outcome,[2],inactive
same,outcome,[3],inactive
same,outcome,[7],inactive
CCCCCCCC/C=C\CCCCCCCC(=O)OCC,outcome,[3],inactive
same,outcome,[7],inactive
CC(C)Nc1nc(N)nc(Cl)n1,outcome,[2],inactive
same,outcome,[3],inactive
same,outcome,[7],inactive
CCC1(C)NC(=O)NC1=O (stereo not drawn),outcome,[2],inactive
same,outcome,[5],inactive
same,outcome,[4],inactive
same,outcome,[7],inactive
O=C(c1ccccc1)C(O)c1ccccc1 (stereo not drawn),outcome,[2],inactive
same,outcome,[7],inactive
C=C(C)[C@@H]1CC=C(C)C(=O)C1,outcome,[2],inactive
same,outcome,[3],inactive
same,outcome,[4],inactive
CCCCOC(=O)CCCCCCCC(=O)OCCCC,outcome,[2],inactive
same,outcome,[5],inactive
same,outcome,[3],inactive
same,outcome,[4],inactive
same,outcome,[7],inactive
C=Cc1ccc(C)cc1,outcome,[2],inactive
same,outcome,[7],inactive
CCCCCC(C)=O,outcome,[2],inactive
same,outcome,[3],inactive
same,outcome,[7],inactive
O=C(O)CCCCCCCCC(=O)O,outcome,[3],inactive
same,outcome,[4],inactive
same,outcome,[7],inactive
C[Si](C)(C)O[Si](C)(C)C,outcome,[2],inactive
same,outcome,[7],inactive
ON=C1CCCCC1,outcome,[2],inactive
same,outcome,[3],inactive
same,outcome,[7],inactive
CCCCC1CCC(O)CC1 (stereo not drawn),outcome,[5],inactive
same,outcome,[6],inactive
same,outcome,[3],inactive
same,outcome,[7],inactive
C#CC(C)(O)CC(C)C (stereo not drawn),outcome,[2],inactive
same,outcome,[3],inactive
same,outcome,[4],inactive
same,outcome,[7],inactive
CCCC(C)=O,outcome,[5],inactive
same,outcome,[6],inactive
same,outcome,[3],inactive
same,outcome,[7],inactive
CC(C)CCOC(=O)c1ccccc1,outcome,[5],inactive
same,outcome,[7],inactive
CC(C)CC(C)CC(O)CC(C)C (stereo not drawn),outcome,[5],inactive
same,outcome,[6],inactive
same,outcome,[4],inactive
same,outcome,[7],inactive
CS(C)=O,outcome,[6],inactive
same,outcome,[3],inactive
same,outcome,[4],inactive
same,outcome,[7],inactive
O=Cc1ccccc1S(=O)(=O)O,outcome,[2],inactive
same,outcome,[3],inactive
same,outcome,[4],inactive
same,outcome,[7],inactive
OCC#CCO,outcome,[2],inactive
same,outcome,[7],inactive
O=c1c(O)c(-c2ccc(O)cc2)oc2cc(O)cc(O)c12,outcome,[5],inactive
same,AC50,[6],19.8 µM (active)
same,outcome,[3],inactive
CCCOCCO,outcome,[6],inactive
same,outcome,[7],inactive
CCCCCCC(CO)CCCC (stereo not drawn),outcome,[3],inactive
same,outcome,[7],inactive
CCCCCC(=O)CC,outcome,[3],inactive
same,outcome,[7],inactive
CN1C(=O)c2ccccc2C1=O,outcome,[2],inactive
same,outcome,[3],inactive
same,outcome,[4],inactive
same,outcome,[7],inactive
OCC(O)c1ccccc1 (stereo not drawn),outcome,[9],inactive
same,outcome,[10],inactive
same,outcome,[3],inactive
